Source: PubChem (National Center for Advancing Translational Sciences (NCATS))
PNC assembly inh – blocks assembly of the perinucleolar compartment | PC3M PTB-GFP, PNC prevalence imaging, 16 h; active compounds read low | activity change (PNC), negative = inhibition, % at 10 µM | actives 3.1% (n = 140,000) | AID 2417;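 active means readout at or below -70, meaning at least 70% loss of cells showing the perinucleolar compartment, a nuclear body marking cancer cells; inconclusive means readout between -30 and a set limit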
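PC3M cells stably expressing PTB-GFP, 750–1000 cells/well, treated 16 h at 37 °C with compound (23 nl of library stock), in duplicate. After paraformaldehyde fixation and Hoechst stain, imaged at 20x; PNC prevalence scored by image analysis.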
Tau fluor cs – counter-screen for tau fibril formation inhibitors. tau K18 P301L Alexa594 fluorescence, heparin fibrillization. Potency, µM (doses to about 57.7 µM). actives 0.93% (n = 280,000). AID 1463; further: nearly all actives have a fitted effect of over 55% in size
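Human K18 P301L tau (15 uM unlabeled plus 0.24 uM Alexa 594-labeled, final) in 100 mM sodium acetate pH 7 was mixed with compound and 20 uM heparin and incubated 6 hr at 37 C.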
TexasRed fluor – counter-screen for TRb-SRC2 inhibitors: fluorescence interference | AID 1479 | TRb/SRC2 Texas Red total fluorescence interference | actives 0.29% (n = 280,000) | Potency, µM (highest dose often 106 µM); active means well fitted curve in either direction with a large enough effect; inconclusive means small, poorly fitted or top-dose-only effect
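Human TRβ ligand-binding domain (0.6 uM) and Texas Red SRC2 peptide (20 nM) in Tris buffer with 1 uM T3 and 5% DMSO were incubated with pinned compound for 5 hr at ambient temperature. Total fluorescence was computed as S + 2P (555/632 nm).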
Tau ThT inhib – inhibitors of human tau fibril formation, thioflavin T binding | recombinant tau K18 P301L, heparin-induced fibrillization, ThT fluorescence | Potency, µM (doses to about 57.4 µM), usual class: inhibitors | P10636 | AID 1460 | actives 2.1% (n = 270,000); further: nearly all actives have a fitted effect of over 55% in size
Target sequence (P10636 561-689 P618L limits assumed): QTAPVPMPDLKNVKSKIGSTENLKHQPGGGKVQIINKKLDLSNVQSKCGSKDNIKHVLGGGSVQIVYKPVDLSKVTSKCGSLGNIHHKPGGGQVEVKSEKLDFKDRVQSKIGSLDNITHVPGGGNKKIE
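Heparin-induced (20 uM) aggregation of recombinant human K18 P301L tau, 15 uM unlabeled with 0.24 uM labeled, pH 7 acetate buffer, 6 hr at 37 C with compound. Fibrils quantified by 30 uM ThT fluorescence after 1 hr ambient incubation.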
TRb-SRC2 inh – TRbeta-SRC2 interaction inhibition | P10828 | TRbeta-SRC2 peptide binding, fluorescence polarization; receptor liganded with 1 µM T3 | Potency, µM (titrated, usually from 106 µM), most hits filed as inhibitors | actives 0.065% (n = 280,000) | AID 1469; further: nearly all actives have a fitted effect of over 50% in size
Target sequence (P10828 whole entry, looked up): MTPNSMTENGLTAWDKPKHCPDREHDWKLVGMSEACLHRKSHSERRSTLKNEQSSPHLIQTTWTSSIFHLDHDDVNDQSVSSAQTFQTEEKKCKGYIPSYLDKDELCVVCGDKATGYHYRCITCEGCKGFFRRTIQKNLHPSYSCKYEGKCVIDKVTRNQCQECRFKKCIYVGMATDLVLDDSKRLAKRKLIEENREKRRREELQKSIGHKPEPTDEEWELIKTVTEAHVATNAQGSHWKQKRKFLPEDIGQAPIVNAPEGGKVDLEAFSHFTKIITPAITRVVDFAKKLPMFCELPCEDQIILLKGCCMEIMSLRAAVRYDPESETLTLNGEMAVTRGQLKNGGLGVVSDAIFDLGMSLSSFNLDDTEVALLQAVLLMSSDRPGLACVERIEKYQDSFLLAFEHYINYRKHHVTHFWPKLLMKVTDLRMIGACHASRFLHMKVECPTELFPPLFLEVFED
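A fluorescence polarization screen tested compounds at multiple concentrations against complex formation between 0.6 uM TRb ligand-binding domain and 20 nM Texas Red SRC2 peptide, with 1 uM T3 present; readout after 5 hr.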
Tau FP inhib – inhibitors of human tau fibril formation; P10636; K18 P301L tau heparin fibrillization, Alexa594 FP, 6 h; Potency, µM (top dose mostly 57.7 µM), actives largely listed as inhibitors; actives 0.39% (n = 280,000); AID 1468; further: nearly all actives have a fitted effect of over 55% in size
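Heparin (20 uM) drove fibril formation of recombinant tau K18 P301L, 15 uM unlabeled with 0.24 uM Alexa 594 label, for 6 hr at 37 C in 100 mM sodium acetate pH 7. Fluorescence polarization (555/632 nm) read 1 hr after 30 uM ThT.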
Hits are given with their value; n = inactive; u = inconclusive; x = no result given; [ ] = another dose, or the depositor's remark. Hits are enriched below; roughly 4.6% of the tested compounds scored in any of these assays. Unless noted, the call rests on the fitted dose curve; in most records, active means well fitted curve in the direction sought with a large enough effect; inconclusive means small, poorly fitted or top-dose-only effect, or another doubt; inactive means no such curve, though single readings can be large; an effect the other way counts as inactive or inconclusive.

SMILES	PNC assembly inh	Tau fluor cs	TexasRed fluor	Tau ThT inhib	TRb-SRC2 inh	Tau FP inhib
COc1ccc(NC(=O)NC2CCN(C(C)C)CC2)c(OC)c1	-80	n	n	n	n	u
O=C(NCc1ccccc1Cl)c1ccccc1NC(=O)c1nsc2ccccc12	x	n	n	n	n	u
[O-]/C(=C(\C(=S)Nc1cccc2ccccc12)[n+]1ccccc1)c1ccc2c(c1)OCCO2	n	u	n	13µM	u	u
O=C(Cc1cccs1)N/N=C/c1ccccn1	x	n	n	n	n	n
N#C/C(=C\c1ccc(Sc2ccccc2)o1)c1nc2ccccc2[nH]1	u	n	n	n	n	u
COc1ccccc1C(C)NCC(=O)Nc1ccccc1C(F)(F)F (stereo not given)	-116	n	n	n	n	n
Cc1cc(C(=O)N/N=C/c2c[nH]c3ccccc23)cs1	n	u	n	u	n	n
CC1=CS(=O)(=O)CC1Sc1nc(C)n[nH]1 (stereo not given)	x	n	n	n	n	n
CCCCCn1c(=O)c(C(=O)c2ccccc2)nc2ccccc21	n	n	n	n	n	n
CCOC(=O)c1sc(Nc2nc(C)cc(C)n2)nc1C	x	n	n	n	n	n
CCOC(=O)c1sc2nc(C)nc(NCCc3ccccn3)c2c1C	x	n	n	u	n	n
Cn1c(CSCc2ccccc2)nnc1SCC(=O)Nc1ccc(C(=O)O)cc1	x	n	n	n	n	n
Cc1ccc(NC(=O)CSCn2nnc3c(=O)[nH]c(Cc4ccc(F)cc4)nc32)c(C)c1	x	n	0.32µM[quencher]	n	n	n
COc1cc([N+](=O)[O-])ccc1NC(=O)Oc1ccc(NC(C)=O)cc1	x	n	n	n	n	n
CC(C)CC(C(=O)Nn1cnnc1)N1C(=O)c2ccccc2C1=O (stereo not given)	-100	n	n	n	n	n
CC1=C(C#N)C(c2cn(-c3ccccc3)nc2-c2cccs2)C(C#N)=C(C)N1	-95	u	n	n	n	u
N#Cc1nc(-c2ccco2)oc1NCc1cccnc1	n	n	n	n	n	n
CCOc1ccc(N=Nc2c(=O)[nH]n3c(C)cc(C)nc23)cc1	n	n	n	13µM	n	n
O=C(COc1ccccc1)NCC(=O)N/N=C/c1cccs1	n	n	n	n	n	n
CC(=O)c1ccc(NC(=O)Nc2sc3nc4n(c(=O)c3c2C)CCC(C)CC4)cc1 (stereo not given)	x	12.6µM[quencher]	n	u	n	u
CCOC(=O)N1CCN(Cc2nc3cc(NC(=O)c4ccc([N+](=O)[O-])cc4)ccc3n2C(C)C)CC1	x	u	n	u	n	n
O=C(Nc1ccccc1F)Nc1cccc2ccc(O)cc12	x	14µM[quencher]	n	16µM	n	u
CC(C)(C)c1nnc(NC(=O)CCn2cnc3ccccc3c2=O)s1	x	n	n	n	n	n
COc1ccc(C2CC(=O)N3CN(c4ccc(C)c(Cl)c4)CSC3=C2C#N)cc1OC (stereo not given)	n	n	n	14µM	n	22µM
CCOC(=O)c1c(CSc2ccc(C)cc2)oc2ccc(O)cc12	n	u	n	u	n	32µM
SMILES	PNC assembly inh	Tau fluor cs	TexasRed fluor	Tau ThT inhib	TRb-SRC2 inh	Tau FP inhib
CC(C)NC(=O)c1cc(-c2ccco2)nn1-c1ccc(Cl)cc1	n	n	n	u	n	n
CCc1cccc2c(C(=O)COC(=O)c3ccc([N+](=O)[O-])s3)c[nH]c12	n	11.2µM[quencher]	n	7.08µM	n	n
O=C(ON=C1CCN(S(=O)(=O)c2ccccc2)CC1)c1ccc(F)cc1	-100	n	n	n	n	n
Cc1cc(C)nc(SCNC(=O)c2ccccc2)n1	n	n	n	n	n	n
Cc1nc2cc(N)ccc2n1C1CCCCC1	x	n	n	u	n	n
COc1ccc(NC(=S)Nc2ccc(C)c(S(=O)(=O)N3CCCCC3)c2)cc1	u	32µM[quencher]	n	n	n	u
NC(=O)C(=CNc1nc(-c2ccc(Cl)c(Cl)c2)cs1)C(N)=O	x	16µM[quencher]	n	16µM	n	n
c1ccc(-c2nc(-c3ccco3)cs2)nc1	-100	n	n	u	n	n
N#Cc1c(N)c(C(=O)c2ccccc2)n2c1CCCC2	n	n	n	n	n	n
CCOC(=O)c1c(N)sc2c(OC)c(Br)ccc12	n	25µM[quencher]	n	u	n	n
CSc1nsc(/C=C/Nc2ccc(F)cc2F)c1C#N	x	u	n	14.1µM	n	n
O=c1cc(-c2ccc(Cl)c(Cl)c2)[nH][nH]1	n	u	n	3.2µM	n	u
CCc1ccc(NC(=O)c2ccc3nc(N)sc3c2)cc1	u	u	n	u	n	25µM
O=C(c1ccccc1)n1ccc(-c2cnc(-c3ccccc3)s2)n1	n	n	n	n	n	n
CCN(C(=O)c1c(C)cc(=O)oc1C)c1ccc2c(c1)OCO2	u	n	n	n	n	n
Cc1cc(C)c(NC(=O)Cn2c(=O)c3cccn3c3ccccc32)c(C)c1	x	u	n	u	n	7.9µM
COC(=O)c1ccc(NC(=S)N2CCN(Cc3ccccc3)CC2)cc1	n	n	x	n	x	n
Cc1ccc(/C=c2\sc3nc(-c4ccccc4Br)nn3c2=O)o1	u	n	n	28µM	n	u
CC(C)OC(=O)c1cccc(-c2ccc(C=O)o2)c1	-108.0	n	n	n	n	n
CC[n+]1c(/C=C/Nc2ccccc2)oc2ccccc21	n	n	n	n	n	n
O=C(CSc1ccccc1)N1CCN(C(=O)c2ccco2)CC1	x	n	n	n	n	n
Cn1nc(C(F)(F)F)c2cc(C(=O)O)sc21	x	n	n	n	n	n
COc1ccc(N2C(=O)C3CC(C)=C(C)CC3C2=O)c(OC)c1 (stereo not given)	n	n	n	n	n	n
N#C/C(=C\c1ccc(N2CCCC2)c([N+](=O)[O-])c1)c1nc2ccccc2[nH]1	n	u	n	2µM	n	n
O=C1NC2(C=Cc3c(ccc4ccccc34)O2)Oc2ccccc21 (stereo not given)	n	n	n	u	n	n
